The text below walks through data of PubChem BioAssay (NCATS).

SMILES strings stand for the structures. Records with an inconclusive call do not appear. Where a call stands in place of a potency, no number is given. The source made the active and inactive calls. Calls come from the whole dose curve; as a rule, active = well fitted inhibition curve with a large enough effect; inconclusive = small, poorly fitted or top-dose-only effect; inactive = flat fitted curve, though single readings scatter.

Sequence of Calcium and integrin-binding protein 1 (Homo sapiens) (Q99828 whole entry, looked up): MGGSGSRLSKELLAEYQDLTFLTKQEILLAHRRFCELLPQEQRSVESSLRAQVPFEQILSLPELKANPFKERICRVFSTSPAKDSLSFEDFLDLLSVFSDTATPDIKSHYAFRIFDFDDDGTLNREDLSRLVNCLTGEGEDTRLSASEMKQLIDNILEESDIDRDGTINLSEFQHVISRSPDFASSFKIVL

For this experiment, the target named is Calcium and integrin-binding protein 1 (Homo sapiens) (UniProt Q99828). As to the kind of experiment: Primary qHTS for Identification of Calcium Integrin Binding Protein 1 (CIB1) Competitor (AID 1508620). Note: top concentration of the series differs between compounds. As to conditions: CIB1-GST / FITC-alphaIIb peptide fluorescence polarization; series mostly up to 114 µM. The method, boiled down:
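Fluorescence polarization competition: GST-tagged CIB1 (1 uM final) preincubated with compound 15 min at room temperature, then FITC-labelled alphaIIb peptide (100 nM final) added. After 15 min at room temperature, polarization read at Ex 480/Em 540.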
Consider `Cc1ccc(CNc2ccc(N3CCN(C(=O)OC(C)(C)C)CC3)cc2)cc1`, for which the Potency entry was “inactive”.

Take `Cc1cc(C)nc(NC(=S)N2CCN(c3nccc(C(F)(F)F)n3)CC2)c1`: the Potency result was “inactive”.

With `COCCNc1ccc(NC(=O)c2cccs2)cn1`, the Potency entry is “inactive”.

Consider `COc1cccc(C2c3c(ncn(CCN4CCOCC4)c3=N)Oc3ccc4ccccc4c32)c1` (centres undefined), for which the Potency result is “inactive”.

On to `O=C(CN1C(=O)N/C(=C\c2cccn2-c2cccc(C(=O)O)c2)C1=O)Nc1cccc(Cl)c1`, for which the Potency result was “inactive”.

Take `Fc1ccc(Nc2nc(-c3ccnc(N4CCCCC4)c3)nc3ccccc23)cc1F`: the Potency result is “inactive”.

For the molecule `O=C(O)c1cccc(-n2cccc2/C=C2/C(=O)N(Cc3ccc(F)cc3)C(=O)N2Cc2ccc(F)cc2)c1`, the Potency result was “inactive”.

`Cc1cc2c(s1)c1cnn(Cc3ccc(-c4ccccc4)cc3)c(=O)c1n2C`: the Potency result was “inactive”.

Regarding `COc1ccc(C2Nc3ccccc3C(=O)N2Cc2ccccc2)cc1COc1ccc(NC(=O)c2ccccc2)cc1` (centres undefined), the Potency entry was “inactive”.

Turning to `COCCNc1cc2c(cc1[S+](=O)([O-])Nc1ccc(C)c(C)c1)CCC(=O)N2`, the Potency entry is “inactive”.

Regarding `O=C1Nc2ccc(Cl)cc2/C1=C\c1cc(Cl)c(O)c(Cl)c1`, the Potency entry is “inactive”.

`O=C(O)c1cccc2c1C(=O)N(c1ccccc1)C2`: the Potency entry is “inactive”.

Regarding `Cc1ccc(-c2ccc(=O)n(CCN)n2)cc1`, the Potency result was “inactive”.

For `COc1cccc(-c2nc3cc(NC(=O)c4ccc(C)c([N+](=O)[O-])c4)ccc3o2)c1`, the Potency entry is “inactive”.

With `Cn1c2cc(Br)sc2c2cnn(Cc3c(F)cccc3Cl)c(=O)c21`, the Potency entry was “inactive”.

For `CC(=O)N1CCc2cc(S(=O)(=O)Nc3ccc(C)c(C)c3)ccc21`, the Potency entry was “inactive”.

As to `COc1ccc(C2N=C(Nc3nc4ccccc4o3)NC3=C2C(=O)CCC3)cc1` (centres undefined), the Potency result was “inactive”.

As to `NC(=O)C1CCN(c2nc(-c3ccc(F)cc3)cs2)CC1`, the Potency result is “inactive”.

As to `Cc1cc(-c2nnc3n2CCCCC3)c(C)n1-c1cccc2ccccc12`, the Potency result was “inactive”.

Regarding `O=C(Nc1ccc2ccccc2c1)Nc1nnc(-c2ccc(Cl)cc2Cl)s1`, the Potency result was “inactive”.

`O=C(Nc1nnc(-c2ccncc2)s1)Nc1cc(C(F)(F)F)ccc1F`: the Potency result is “inactive”.

`O=C(Nc1ccccc1)Nc1nnc(-c2ccncc2)s1`: the Potency result was “inactive”.

Regarding `COc1ccc(C2Nc3ccccc3C(=O)N2Cc2cccnc2)cc1COc1c(C)cc(NC(C)=O)cc1C` (centres undefined), the Potency result is “inactive”.

As for `COC/C=C/c1cc(F)c(S(=O)(=O)N2CCN(S(=O)(=O)c3ccc4c(c3)OCCO4)CC2)cc1F`, the Potency entry is “inactive”.

In the case of `CC1=C(C(=O)Nc2nc3ccccc3s2)C(c2nn(C)cc2Cl)N=C(Nc2nc3ccccc3o2)N1` (centres undefined), the Potency entry was “inactive”.

`COc1cccc(C2c3c(ncn(-c4ccc(C)cc4)c3=N)Oc3ccc4ccccc4c32)c1` (centres undefined): the Potency result was “inactive”.

With `Cc1cccc(C)c1-n1c(SCC(=O)Nc2ccc(F)cc2)nnc1-c1cccc([S+](=O)([O-])N2CCCC2)c1`, the Potency entry is “inactive”.

Turning to `Cc1ccc(OCCn2c(CCNC(=O)c3cccc(N)c3)nc3ccccc32)cc1`, the Potency result is “inactive”.

For `CC(=O)NC1CCN(c2nc(-c3ccc(Br)cc3)cs2)CC1`, the Potency result is “inactive”.

Take `Cc1cc(C)nc(NC(=S)N2CCN(c3cccc4nccn34)CC2)c1`: the Potency entry was “inactive”.

In the case of `Cc1ccc(OCCn2c(CCNC(=O)c3cccc(C)c3)nc3ccccc32)cc1`, the Potency result was “inactive”.

`Cc1cnc(-c2ccccc2OC(C)C)nc1NCc1ccc(-n2ccnn2)cc1`: the Potency entry was “inactive”.

For the molecule `CCOc1ccc(CCNC(=O)c2ccnn2Cc2cccc(C)c2)cc1OCC`, the Potency entry was “inactive”.

`COc1ccc(C2c3c(n(Cc4ccccc4)cnc3=N)Oc3ccc4ccccc4c32)cc1OC` (centres undefined): the Potency entry is “inactive”.

Take `COc1ccc(COc2ccc(-c3nc4ccccc4[nH]3)cc2)cc1OC`: the Potency result is “inactive”.

With `COc1cccc(C2c3c(ncn(-c4ccc(C(C)(C)C)cc4)c3=N)Oc3ccc4ccccc4c32)c1` (centres undefined), the Potency result is “inactive”.

Take `Oc1c(CNc2ccccc2)cc(COCc2ccccc2)c2cccnc12`: the Potency entry is “inactive”.

`Cc1ccnc(NC(=S)N2CCN(c3ccc(F)cc3)CC2)c1`: the Potency entry was “inactive”.

Consider `CCn1cnc2c(Nc3cccc(Cl)c3)nc(C#N)nc21`, for which the Potency result was “inactive”.
